High-throughput results as filed in PubChem.
A selection: hits, their analogues and other compounds. The true share with any hit is near 2%.
M1 ag parental: nonselective activator or artifact in parental CHO-K1 cells; Fluo-8 calcium fluorescence; scaled to maximal ATP response, vehicle zero; activation, % at 3 µM; actives 0.48% (n = 360,000); AID 602248; in the data active means activation above about 15%;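 further: untransfected CHO-K1 host cells lacking M1 receptor as counterscreen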
CHO-K1 Ca antag: M1 antagonist counterscreen hit in parental CHO-K1 cells; inhibition, % at 3 µM; AID 602250; actives 0.6% (n = 360,000); ATP-induced calcium, Fluo-8 fluorescence;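 active means inhibition above a per-plate cutoff, the plate's mean sample inhibition plus 3 SD, cut at about 24% in these data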;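 further: 0% = DMSO plus EC80 ATP and 100% = DMSO alone without ATP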
M4 antag: CHRM4 antagonism in calcium assay. CHO-hM4 cells, ACh EC80, Fluo-8 calcium fluorescence. inhibition, % at 3 µM. P08173. actives 0.73% (n = 360,000). AID 624125;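 active means inhibition above its plate's cutoff, the mean inhibition of sample wells plus 3 SD, cut at about 27% in these data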;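 further: 0% = acetylcholine EC80 with DMSO and 100% = DMSO without agonist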
M4 ag: CHRM4 agonism in calcium assay | activation, % at 3 µM | actives 0.14% (n = 360,000) | CHO-K1 hM4/Gqi5, Fluo-8 calcium fluorescence; vehicle 0%, full acetylcholine response 100% | AID 624127 | P08173;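 active means activation above the run mean over all test wells plus 3 SD, cut at about 32% in these data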;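 further: peak over basal fluorescence ratio per well then scaled between controls; 0% = DMSO wells and 100% = acetylcholine at EC100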
CHO-K1 Ca PAM: nonselective activator or artifact in parental CHO-K1 calcium assay; ATP EC20, Fluo-8 calcium fluorescence; 0% at ATP EC20, 100% at ATP max; activation, % at 3 µM; actives 0.02% (n = 360,000);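 active means activation above the run cutoff, the mean activation of all test compounds plus 3 SD, cut at about 40% in these data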;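 further: peak over basal fluorescence ratio in a 140 s read after ATP addition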
M4 PAM: positive allosteric modulators of human muscarinic M4 receptor; P08173; activation, % at 3 µM; AID 624126; CHO-K1 hM4/Gqi5, Fluo-8 calcium fluorescence, ACh EC20; 0% = ACh EC20, 100% = maximal ACh; actives 0.4% (n = 360,000);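 active means activation above its plate's cutoff, the mean activation of sample wells plus 3 SD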
* marks the source's active call; other numbers are inactive results; . = not tested or not shown.

SMILES	M1 ag parental	CHO-K1 Ca antag	M4 antag	M4 ag	CHO-K1 Ca PAM	M4 PAM
O=C(CC(NC(=O)OCc1ccccc1)C(=O)OCc1ccccc1)OCc1ccccc1 (centres undefined)	1	8	28*	8	-1	-8
COc1ncccc1C(=O)Nc1c(-c2ccccc2)[nH][nH]c1=O	.	.	39*	3	.	1
CCOC(=O)c1cc2c(nc1N)CC(C)(CC)OC2 (centres undefined)	0	6	0	1	-4	17*
O=Cc1c[nH]c2ccc(NC(=O)OCc3ccccc3)cc12	-1	29*	-7	4	-28	4
COCCNC(=O)CNC(=S)N(CCCN1CCOCC1)Cc1cccs1	-1	-3	2	1	-9	7
C#Cc1cccc(Nc2nc(NCc3ccccc3OC)nc3ccsc23)c1	10	11	30*	14	-3	-10
Cc1ccc(N(CC(O)CON=C2c3ccccc3-c3ccccc32)S(C)(=O)=O)cc1 (centres undefined)	4	-15	9	6	5	-4
CC(=O)c1ccc(N2CCN(S(=O)(=O)c3c(C)[nH]c(C)c3C(=O)N3CCCCC3)CC2)cc1	1	-11	1	1	0	0
O=C(NC(=S)NNC(=O)c1ccccc1O)c1ccccc1	10	-15	5	6	20	-2
CCOC(=O)c1ccc(N2CCN(c3ccccc3F)CC2)c(NC(=O)Nc2ccccc2)c1	4	16	36*	11	-1	-12
C[C@@H]1OC(C2CCCCC2)N(C)[C@H]2C[C@H]3c4[nH]c5ccccc5c4CCN3C[C@@H]12 (some centres undefined)	0	24*	-6	0	-8	-6
CC1CN=C(NC2CCCCC2C)S1 (centres undefined)	1	-5	27*	0	16	-9
CCN1CCN(C(=O)/C=C/c2ccc(OC)cc2)CC1	0	-8	-24	1	4	12*
CC1CC(C)CN(c2ccc(-n3cnnn3)cc2[N+](=O)[O-])C1 (centres undefined)	0	-10	4	-3	19	3
Cc1ccc(CC(=O)N(C)CC(=O)Nc2ccc(N3CCOCC3)cc2)cc1C	0	25*	-4	2	-26	2
COC(=O)c1sc(S(=O)(=O)N2CC(C)OC(C)C2)c(C(=O)OC)c1C (centres undefined)	1	-6	-2	1	27	7
CC(Cc1nnc(SCC(=O)O)n1N)c1ccccc1 (centres undefined)	0	-1	6	1	-2	-5
COc1cc(OC)cc(C(=O)NNC(=O)CN2C(=O)NC(C)(c3ccccc3)C2=O)c1 (centres undefined)	0	-6	-10	1	-16	7
CCCn1nnc(NC(=O)/C=C/c2cc(Br)ccc2OC)n1	0	-10	0	1	8	4
O=C(NC(=S)/C(=C1\CCCCCN1)[N+](=O)[O-])c1ccccc1	0	-6	14	0	5	-2
COC(=O)Cc1[nH]c(=S)[nH]c1C(=O)OC	0	-23	-4	2	17	33*
Cc1noc(C)c1COc1ccc(C(=O)N2CCN(c3ccccn3)CC2)cc1	1	5	3	4	5	2
CS/C(=N\N(C)C(N)=O)c1ccccc1	15*	4	-4	0	16	-2
C/C(=N\NC(=O)c1ccc(CSc2nncn2C)cc1)c1ccc(Cl)cc1	1	-10	-7	0	20	0
CCCCOC(=O)C1CN(c2ccccc2)N=C1C(=O)OCC (centres undefined)	0	-12	-8	-1	15	20*
COc1cccc(/C=C/C2=CC(C)(C)NC(=S)N2)c1	-1	10	-8	1	3	10
COc1ccc([N+](=O)[O-])c(S(=O)(=O)c2ccccc2)n1	0	6	30*	-1	1	-7
Cc1nn(CC(=O)O)c(C)c1N	0	-3	0	0	-4	-1
COC(=O)[C@H](C)NC(=O)NCc1ccccc1	1	-13	-6	0	27	14
